Measured values published in PubChem BioAssay.
Activity calls are given as the source filed them. Unless noted, how the calls were made is not given here.

Experiments:
[1] = tested on: Wnt5a (protein binding on small-molecule microarray); experiment: small molecules binding Wnt5a protein – biophysical, small-molecule microarray, 635/667 nm fluorescence, primary screen (AID 1142); settings: 635 nm fluorescence, higher = more signal;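 further: fluorescence read at 667 nm with signal to noise per printed feature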
[2] = ATP-based viability of Huh7 replicon cells – cell-based, CellTiter-Glo luminescence, basal, 48 h, cytotoxicity control for HCV replication inhibitor project, primary screen (AID 1143); settings: higher = more signal, called active from +8 up or from −8 down;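 further: Huh7 hepatoma cells carrying a hepatitis C replication reporter with no stimulus; test concentration not given here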
[3] = Pseudomonas biofilm growth suppression – PAO1 strain, BacTiter-Glo luminescence, LB-PBS, primary screen (AID 1144); settings: P. aeruginosa PAO1 biofilm, 12 h, higher = more signal
[4] = basal CRE-LacZ reporter activity in PC12 – cell-based, unstimulated, primary screen (AID 1145); settings: no forskolin, luminescence, 4.5 h, higher = more signal, called active from +8 up or from −8 down
[5] = forskolin-driven CRE-LacZ activity in PC12 – cell-based, CRE-LacZ reporter, forskolin-stimulated, primary screen (AID 1146); settings: luminescence, 4.5 h, higher = more signal, called active from +8 up or from −8 down;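 further: PC12 cells with 6xCRE LacZ reporter stimulated by forskolin 10 µM; beta-galactosidase reporter signal reflecting CREB driven transcription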
[6] = target: Streptavidin (Streptomyces avidinii) (UniProt P22629); experiment: compounds binding control protein streptavidin – biophysical, small-molecule microarray, 635/667 nm fluorescence, artefact control for SMM compound annotation, primary screen (AID 1147); settings: higher = more signal;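 further: signal reflects streptavidin binding to arrayed compounds as a control protein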
Chain of Streptavidin (Streptomyces avidinii) (P22629 whole entry, looked up): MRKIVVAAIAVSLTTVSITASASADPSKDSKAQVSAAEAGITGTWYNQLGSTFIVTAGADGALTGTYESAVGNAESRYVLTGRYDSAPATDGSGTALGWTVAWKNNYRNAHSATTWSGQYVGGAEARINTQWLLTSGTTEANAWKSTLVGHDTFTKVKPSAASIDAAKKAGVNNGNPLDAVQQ

[7] = probe aInhba binding on compound microarray – biochemical, small-molecule microarray, 635/667 nm fluorescence, primary screen (AID 1148); settings: higher = more signal;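 further: score merges 667nm spot fluorescence with signal-to-noise for antibody binding to printed compounds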
[8] = target: Torsin-1A (Homo sapiens) (UniProt O14656); experiment: TOR1A wild-type binding on microarray – cell lysate, small-molecule microarray, lysate, 635/667 nm, primary screen (AID 1149); settings: COS7 hTOR1A-WT lysate, 635 nm fluorescence, higher = more signal
Chain of Torsin-1A (Homo sapiens) (O14656 whole entry, looked up): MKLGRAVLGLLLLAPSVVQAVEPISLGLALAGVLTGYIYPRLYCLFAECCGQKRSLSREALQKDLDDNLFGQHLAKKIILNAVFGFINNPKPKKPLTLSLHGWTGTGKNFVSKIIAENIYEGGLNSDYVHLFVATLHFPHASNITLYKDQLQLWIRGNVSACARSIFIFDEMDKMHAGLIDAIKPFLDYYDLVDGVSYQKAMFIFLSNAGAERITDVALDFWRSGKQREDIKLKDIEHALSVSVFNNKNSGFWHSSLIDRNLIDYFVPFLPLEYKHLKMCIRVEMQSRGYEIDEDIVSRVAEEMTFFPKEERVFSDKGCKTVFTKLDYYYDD

[9] = target: Torsin-1A (Homo sapiens) (UniProt O14656); experiment: torsin A mutant lysate binding on microarrays – cell lysate, small-molecule microarray, COS7 lysate, 635/667 nm fluorescence, primary screen (AID 1150); settings: COS7 hTOR1A mutant lysate, 635 nm fluorescence, higher = more signal;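 further: score pools 667 nm emission and signal to noise measuring lysate protein binding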
[10] = tested on: Sonic hedgehog protein (Shh); experiment: Sonic hedgehog microarray binding compounds – biochemical, small-molecule microarray, 635/667 nm fluorescence, primary screen (AID 1151); settings: 635 nm fluorescence, higher = more signal;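 further: Shh protein binding to compounds spotted on small-molecule microarray slides; score combines spot fluorescence intensity with signal-to-noise across triplicate slides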
[11] = optical density shifts of acrAB sulA E. coli – strain DRC41, OD650, 48 h, E. coli filamentation inducer project, primary screen (AID 1152); settings: higher = more signal, called active from +8 up or from −8 down;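 further: E. coli MC1000 strain DRC41 lacking acrAB efflux pump and sulA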
[12] = probe aLefty1 binding on compound microarray – biochemical, small-molecule microarray, 635/667 nm fluorescence, primary screen (AID 1153); settings: higher = more signal;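 further: score merges spot fluorescence with signal-to-noise ratio from the scanned slide images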
[13] = plasmodial surface anion channel blockers, osmotic lysis – cell-based, P. falciparum Indochina, OD700, 1 h, primary screen (AID 1154); settings: P. falciparum Indochina infected RBC osmotic lysis, higher = more signal, called active from +8 up or from −8 down
[14] = plasmodial surface anion channel blockers, osmotic lysis – cell-based, P. falciparum Indochina, OD700, 2 h, primary screen (AID 1155);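 further: lysis reports solute entry through the parasite surface anion channel PSAC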; settings: P. falciparum Indochina infected erythrocytes, higher = more signal, called active from +8 up or from −8 down
[15] = changes in parasitized red cell lysis, either direction – P. falciparum Indochina, OD700, 3 h, PSAC antagonist project, primary screen (AID 1156); settings: P. falciparum-infected erythrocytes, osmotic lysis, higher = more signal, called active from +8 up or from −8 down
[16] = plasmodial surface anion channel blockers, osmotic lysis – cell-based, P. falciparum Indochina, OD700, 18 h, primary screen (AID 1157); settings: P. falciparum Indochina infected erythrocytes, osmotic lysis OD700, 18 h; higher = more signal, called active from +8 up or from −8 down
[17] = S6 kinase pathway phospho-S6 level changes – cell-based, A549, cytoblot, luminescence, serum-stimulated, primary screen (AID 1158); settings: 5 h, higher = more signal;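 further: serum-stimulated A549 lung adenocarcinoma cells; signal is phosphorylated S6 detected by cytoblot immunostaining with HRP secondary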
[18] = target: NADPH oxidase 2 (Homo sapiens) (UniProt P04839); experiment: compounds shifting NOX2 Amplex Red fluorescence – cell-based, HEK293-NOX2, PMA-stimulated, NOX inhibitor project, primary screen (AID 1159); settings: 45 min, higher = more signal, called active from +8 up or from −8 down; further: test concentration not given here
Chain of NADPH oxidase 2 (Homo sapiens) (P04839 whole entry, looked up): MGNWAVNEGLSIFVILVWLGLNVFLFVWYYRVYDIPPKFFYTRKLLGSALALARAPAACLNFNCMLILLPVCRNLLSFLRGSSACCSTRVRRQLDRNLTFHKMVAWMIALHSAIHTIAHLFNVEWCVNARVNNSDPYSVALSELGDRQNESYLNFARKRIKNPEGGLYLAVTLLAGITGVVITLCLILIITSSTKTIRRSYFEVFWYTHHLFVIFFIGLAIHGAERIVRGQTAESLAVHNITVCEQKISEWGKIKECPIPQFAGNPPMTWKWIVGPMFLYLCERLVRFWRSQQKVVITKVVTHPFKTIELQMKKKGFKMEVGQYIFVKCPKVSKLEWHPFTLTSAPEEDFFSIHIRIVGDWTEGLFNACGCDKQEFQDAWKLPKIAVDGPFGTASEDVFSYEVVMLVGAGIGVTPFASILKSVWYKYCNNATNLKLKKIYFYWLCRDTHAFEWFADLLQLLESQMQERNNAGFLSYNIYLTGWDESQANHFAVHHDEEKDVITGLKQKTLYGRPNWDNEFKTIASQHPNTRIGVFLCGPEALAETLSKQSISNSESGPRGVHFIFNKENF

[19] = target: NADPH oxidase 4 (Homo sapiens) (UniProt Q9NPH5); experiment: compounds shifting NOX4 Amplex Red fluorescence – cell-based, HEK293-NOX4, tetracycline-induced, NOX inhibitor project, primary screen (AID 1160); settings: HEK293-NOX4, Amplex Red H2O2 fluorescence, 45 min; higher = more signal, called active from +8 up or from −8 down
Chain of NADPH oxidase 4 (Homo sapiens) (Q9NPH5 whole entry, looked up): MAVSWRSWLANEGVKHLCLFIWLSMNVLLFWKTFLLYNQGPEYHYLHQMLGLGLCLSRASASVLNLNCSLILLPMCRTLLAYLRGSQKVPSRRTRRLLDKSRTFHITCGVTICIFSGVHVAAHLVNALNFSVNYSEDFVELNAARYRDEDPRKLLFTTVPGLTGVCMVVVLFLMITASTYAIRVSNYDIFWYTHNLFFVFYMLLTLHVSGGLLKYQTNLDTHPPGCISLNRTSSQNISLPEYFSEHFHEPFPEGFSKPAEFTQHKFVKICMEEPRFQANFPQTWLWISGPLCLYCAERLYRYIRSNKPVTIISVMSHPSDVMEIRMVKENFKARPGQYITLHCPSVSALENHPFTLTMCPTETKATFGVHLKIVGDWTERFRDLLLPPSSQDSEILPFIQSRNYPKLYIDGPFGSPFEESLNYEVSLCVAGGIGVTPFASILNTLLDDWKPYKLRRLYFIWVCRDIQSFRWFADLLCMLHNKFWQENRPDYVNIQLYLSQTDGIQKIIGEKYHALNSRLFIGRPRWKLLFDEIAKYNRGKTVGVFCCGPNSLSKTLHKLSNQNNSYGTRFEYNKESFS

[20] = target: NADPH oxidase 5 (Homo sapiens) (UniProt Q96PH1); experiment: compounds shifting NOX5 Amplex Red fluorescence – cell-based, HEK293-NOX5, NOX inhibitor project, primary screen (AID 1161); settings: HEK293-NOX5, ionomycin, 45 min, higher = more signal
Chain of NADPH oxidase 5 (Homo sapiens) (Q96PH1 whole entry, looked up): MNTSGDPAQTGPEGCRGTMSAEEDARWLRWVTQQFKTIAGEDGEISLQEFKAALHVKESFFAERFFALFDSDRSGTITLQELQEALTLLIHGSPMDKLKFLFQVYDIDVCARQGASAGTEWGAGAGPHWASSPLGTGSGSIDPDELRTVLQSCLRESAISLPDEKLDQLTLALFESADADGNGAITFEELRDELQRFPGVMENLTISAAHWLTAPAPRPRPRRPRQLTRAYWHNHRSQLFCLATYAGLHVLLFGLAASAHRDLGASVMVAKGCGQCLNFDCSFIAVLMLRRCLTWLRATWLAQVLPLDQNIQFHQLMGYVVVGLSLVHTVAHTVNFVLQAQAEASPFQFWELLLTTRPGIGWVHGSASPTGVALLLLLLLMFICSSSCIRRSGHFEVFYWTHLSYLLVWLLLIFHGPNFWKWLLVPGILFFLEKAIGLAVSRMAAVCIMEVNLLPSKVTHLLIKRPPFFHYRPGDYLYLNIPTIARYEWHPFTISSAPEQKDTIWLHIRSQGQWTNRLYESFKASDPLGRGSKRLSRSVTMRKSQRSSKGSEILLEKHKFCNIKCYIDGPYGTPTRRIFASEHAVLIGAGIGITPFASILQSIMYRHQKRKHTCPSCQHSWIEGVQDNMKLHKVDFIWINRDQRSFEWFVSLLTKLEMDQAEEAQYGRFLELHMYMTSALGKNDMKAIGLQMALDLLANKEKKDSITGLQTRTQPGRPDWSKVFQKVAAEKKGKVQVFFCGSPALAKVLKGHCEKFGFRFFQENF

Compound	composite z-score [1]	z-score [2]	z-score [3]	z-score [4]	z-score [5]	composite z-score [6]	composite z-score [7]	composite z-score [8]	composite z-score [9]	composite z-score [10]	z-score [11]	composite z-score [12]	z-score [13]	z-score [14]	z-score [15]	z-score [16]	z-score [17]	z-score [18]	z-score [19]	z-score [20]
COCCOC(=O)N1C(=O)[C@@]2(c3cc(C#CC4(O)CCCCCC4)ccc31)[C@H](c1ccc(O)cc1)N1[C@H](c3ccccc3)[C@H](c3ccccc3)OC(=O)[C@H]1[C@@H]2C(=O)N1CCCCCCC1	0.357	-0.844 (inactive)	0.887 (inactive)	0.484 (inactive)	-0.125 (inactive)	-0.215	-0.0631	0.123	0.275	1.09	0.341 (inactive)	1.08	1.13 (inactive)	0.928 (inactive)	0.0786 (inactive)	0.166 (inactive)	-0.363	1.61 (inactive)	0.0838 (inactive)	1.41
C=CCOC(=O)[C@H]1[C@@H]2C(=O)O[C@@H](c3ccccc3)[C@@H](c3ccccc3)N2[C@@H](c2ccc(OCCOC(=O)[C@@H]3C[C@@H]4C(=O)N[C@@H](CCCC[N+](C)(C)C)C(=O)N4[C@@H]3c3ccc(O)cc3)cc2)[C@]12C(=O)Nc1ccc(I)cc12	1.02	-0.56 (inactive)	0.201 (inactive)	0.553 (inactive)	1.07 (inactive)	0.0756	0.632	1.16	1.57	2.05	-1.78 (inactive)	0.521	-1.03 (inactive)	-0.497 (inactive)	5.53 (inactive)	-0.582 (inactive)	-2.1	1.66 (inactive)	-1.21 (inactive)	0.61
CCOC(=O)C1=CC[C@@H](c2ccc(OC)cc2)N(S(=O)(=O)c2ccc(C)cc2)[C@H]1c1ccc(C)cc1	0.151	-2.4 (inactive)	0.12 (inactive)	-0.415 (inactive)	-0.24 (inactive)	0.778	0.1	-0.414	0.308	-0.625	-1.22 (inactive)	0.578	0.833 (inactive)	0.905 (inactive)	-0.715 (inactive)	0.68 (inactive)	-0.752	0.864 (inactive)	-0.627 (inactive)	0.0417
CC(C)C(=C=CC[C@H](O)c1ccccc1OCCO)C[C@H](O)c1cc(Cl)cc(Cl)c1O	0.192	-0.825 (inactive)	-0.328 (inactive)	14.6 (active)	1.59 (inactive)	0.855	0.0966	0.786	1.06	1.85	-0.279 (inactive)	0.199	19.5 (active)	4.2 (inactive)	-0.25 (inactive)	1.44 (inactive)	-0.383	-1.24 (inactive)	-1.67 (inactive)	-1.88
